Hit rate of the full screen: of about 310,000 compounds, about 18,000 (5.8%) were called active. Where a call stands in place of a potency, no number is given. About 22% were inconclusive and are not listed. This is one part of a sample in which actives are shown more often than they occur. Calls come from the whole dose curve; as a rule, active = well fitted inhibition curve with a large enough effect; inconclusive = small, poorly fitted or top-dose-only effect, or another doubt; inactive = no such curve, though single readings can be large or run the other way.

These results are taken from PubChem BioAssay AID504832 (National Center for Advancing Translational Sciences (NCATS), 2011).
Potency is the fitted concentration of half-maximal effect.

A short description of the assay: Primary qHTS for delayed death inhibitors of the malarial parasite plastid, 48 hour incubation. To be noted: P. falciparum luciferase growth in erythrocytes; series mostly up to 28.7 µM. The text has this: The goal of this screen is to discover new antimalarial compounds that act by inhibiting the development of the apicoplast in the malarial parasite Plasmodium falciparum. The biochemical processes that make this organelle essential for erythrocytic stage parasites are not well understood. However, antibiotics such as azithromycin and tetracycline, which target the apicoplast translational machinery, have a potent antimalarial effect.
We have developed a cell-based assay that measures parasite growth based on the expression of an integrated copy of a firefly luciferase reporter. To detect small molecules that cause this "delayed death" phenotype, erythrocytes infected with the luciferase-expressing parasites were incubated with compounds for either one or two generations, corresponding to 48 and 96 hours, respectively. Compounds that inhibit parasite growth in the second generation, but not the first, should be enriched in antimalarials that target the apicoplast. Growth inhibition is detected by a decrease in luciferase activity.
Assay Provider: David Fidock and Eric Ekland, Columbia University
Keywords: NIH Roadmap, MLPCN, MLI, MLSMR, qHTS, NCGC, qHTS, malaria, luciferase, viability
Four microliters of culture medium (RPMI 1640 with 0.5% w/v Albumax (GIBCO), 24 mM sodium bicarbonate and 10 ug/mL gentamycin) were dispensed by a Multi-drop Combi into white solid 1536-well plates (Grenier) and 23 nL compound was added by a pin tool. Four microliters of infected erythrocytes (2% hematocrit, 0.1% parasitemia final concentration) in culture medium were dispensed and the plates incubated for 48 hours at 37 C in 5% CO2. Two microliters of luciferase detection reagent was added and luminescence was detected by a ViewLux (PerkinElmer) reader.
On to `Cc1ccc(CC2CC(=O)N(c3cc(C)ccc3C)C2=O)cc1` (stereo not given), for which the Potency result is “inactive”.
For `COc1ccccc1NC(=O)COC(=O)c1ccccc1SCC(=O)N1CCCC1` the value was “inactive”.
As for `CC1C(=O)Nc2ccccc2N1C(=O)c1c(F)cccc1F` (stereo not given), the Potency entry was “inactive”.
Regarding `Cc1ccc2nc(-c3cccc(Br)c3)cc(C(=O)Nn3cnnc3)c2c1`, the Potency result is “inactive”.
Under `O=C(c1cc(S(=O)(=O)N2CCOCC2)ccc1Cl)N1CCOCC1` stands “inactive”; under `c1ccc2sc(SNC3CCCCC3)nc2c1`, “inactive”.
Consider `COc1ccc(C(CNC(=O)c2ccc(S(=O)(=O)Nc3ccccc3F)cc2)N(C)C)cc1` (stereo not given), for which the Potency result was “inactive”.
With `COc1ccc2nc(N3CCN(C(=O)c4ccc([N+](=O)[O-])o4)CC3)sc2c1`, the Potency is 1.31 µM (active).
For `Cc1cccc(NC(=O)c2cccnc2Cl)n1` the value was “inactive”.
Under `COCCNC(=O)c1ccc(-n2c(SCc3cccnc3)nc3ccccc3c2=O)cc1` stands “inactive”; under `CC1CCN(C(=O)/C(=C\c2ccccc2)NC(=O)c2ccccc2)CC1`, “inactive”.
Regarding `C/C(=N\NC(N)=S)c1cccnc1`, the Potency result is “inactive”.
Regarding `CS(=O)(=O)c1sc(C(=O)NC(=S)Nc2ccc(OC(F)(F)F)cc2)c2c1C=CCC2`, the Potency was 2.62 µM (active).
Under `COCCNC(=S)N(Cc1cccnc1)Cc1ccc(OC)c(OC)c1` stands “inactive”.
For the molecule `CCCCNC(=O)C1(O)c2ccccc2NC(=O)N1c1ccc(Cl)cc1` (stereo not given), the Potency entry was “inactive”.
`CC1CCc2sc(C(=O)NCC(c3ccco3)N3CCCCC3)cc2C1` (stereo not given): the Potency is 7.38 µM (active).
Under `Cc1cccc(N(C(=O)Cc2cccs2)C(C(=O)NCc2ccco2)c2ccncc2)c1` (stereo not given) stands “inactive”.
Under `CC1CCN(S(=O)(=O)c2ccc3c(c2)n(C)c(=O)n3C)CC1` stands “inactive”; under `CCc1cc2c(=O)c(-c3ccc(F)cc3)c(C(F)(F)F)oc2cc1OCC(=O)O`, “inactive”.
Regarding `Cn1c(=O)n(C)c2cc(C(=O)Nc3ccc(Br)cc3)ccc21`, the Potency result is “inactive”.
In the case of `COc1ccc(CN2CCCC(N3CCc4ccccc4C3)C2)c(O)c1` (stereo not given), the Potency is 1.65 µM (active).
Under `COC(=O)c1cc(S(=O)(=O)NCC2CCN(Cc3ccc(Cl)cc3)CC2)cn1C` stands “inactive”; under `CC1=C(C(=O)OC2CCCCC2)C(c2ccccc2F)NC(=O)N1` (stereo not given), “inactive”; under `COc1ccccc1C(=O)NC(CCSC)C(=O)NNC(=O)c1ccccc1C` (stereo not given), “inactive”.
`N#Cc1c(/N=C/N2CCCC2)oc(-c2ccccc2)c1-c1ccccc1`: the Potency is 4.65 µM (active).
For `COc1ccc(CCn2c(=N)c(C(=O)NCc3ccco3)cc3c(=O)n4cccc(C)c4nc32)cc1` the value was 0.465 µM (active); for `COc1ccc(Sc2nc(-c3ccccc3)ncc2OC)cc1`, “inactive”; for `CCOc1ccc(C(=O)Nc2cc(Cl)ccc2-n2cncn2)cc1OC`, “inactive”.
With `Cc1noc(C)c1CCC(=O)N1CCCC(CO)(Cc2ccccc2)C1` (stereo not given), the Potency entry was “inactive”.
Consider `O=C(Nc1ccc(S(=O)(=O)N2CCCCC2)cc1)C1CC(=O)N(c2ccc(F)cc2)C1` (stereo not given), for which the Potency was 5.22 µM (active).
Under `Oc1ccc(CN2CCN(c3ncccn3)CC2)cc1` stands “inactive”.
Take `CC(C)C(c1nnnn1C(C)(C)C)N1CCN(Cc2cccnc2)CC1` (stereo not given): the Potency result is “inactive”.
Under `CCN(CC)CCC(c1ccc2c(c1)OCO2)c1c(OC)cc(OC)c2c(-c3ccccc3)cc(=O)oc12` (stereo not given) stands 9.28 µM (active).
As to `C=CCNc1nc(N)c([N+](=O)[O-])c(NC2CCCCC2)n1`, the Potency is 14.7 µM (active).
For `O=C(C1CC(=O)N(c2ccc(F)cc2)C1)N1CCN(c2ccccc2)CC1` (stereo not given) the value was “inactive”; for `CCCCn1c(N)c(N(CCC(C)C)C(=O)COC(=O)c2cccnc2OCC)c(=O)[nH]c1=O`, “inactive”; for `O=C(CCCN1C(=O)/C(=C\c2ccccc2)SC1=S)Nc1ccccc1O`, “inactive”.
For the molecule `CCCN(CCC)c1nc2c(C)cccn2c(=O)c1/C=C1/SC(=S)N(Cc2ccco2)C1=O`, the Potency was 1.31 µM (active).
For `COc1ccccc1N1CC(C(=O)Nc2nnc(SCC(=O)NC(C)C)s2)CC1=O` (stereo not given) the value was “inactive”.
For `O=Cc1c(Nc2ccccc2Cl)nc2ccccn2c1=O` the value was “inactive”; for `COc1ccc(CCNC(=O)C(=O)NCC2OCCN2S(=O)(=O)c2ccc(OC)c(C)c2)cc1` (stereo not given), “inactive”.
For `Cc1ccc(C2Nc3ccccc3C(=O)N2CCN2CCNC2=O)cc1` (stereo not given) the value was “inactive”; for `O=C(CCCCn1c(=O)[nH]c2ccccc2c1=O)NCc1ccc2c(c1)OCO2`, “inactive”.
With `CN(C)c1cccc(C(=O)N2CCC(n3nccc3NC(=O)C3CCOC3)CC2)c1` (stereo not given), the Potency result is “inactive”.
Under `CCOC(=O)c1cc(-c2ccccc2C)n(Cc2cc(C)no2)n1` stands “inactive”.
On to `Cc1nnc(SCC(=O)N/N=C/c2cn(-c3ccccc3)nc2-c2ccc(F)cc2)n1-c1ccccc1`, for which the Potency entry was “inactive”.
On to `N#Cc1cccc(OC(=O)c2ccc3c(=O)n4c(nc3c2)CCC4)c1`, for which the Potency entry is “inactive”.
On to `CCCn1nc(C(=O)Nc2ccc3nc(C)sc3c2)c2ccccc2c1=O`, for which the Potency result is “inactive”.
Regarding `C=CCN1CCN(C(=O)CCCc2ccccc2)CC1`, the Potency result is “inactive”.
On to `Cn1cccc1C(=O)NNC(=O)COc1ccc(Br)cc1`, for which the Potency result was “inactive”.
For `CCOc1ccc(CC(=O)NC2CCN(Cc3ccccc3)CC2)cc1` the value was “inactive”; for `COC(CNC(=O)c1ccc2c(c1)ncn2-c1cc(C)cc(C)c1)OC`, “inactive”; for `C=CCSc1ccc(S(=O)(=O)N2CCN(C)CC2)cn1`, “inactive”.
For `Cc1cccc(OCC(=O)NCCCNC(=O)c2ccccn2)c1` the value was “inactive”; for `CC(=O)N[C@@H](C)C(=O)N1CCC(n2nccc2NC(=O)CCCc2ccccc2)CC1`, “inactive”.
For `OC(CN=c1sc2ccccc2n1CC(O)COc1ccccc1)COc1ccccc1` (stereo not given), the Potency was 13.1 µM (active).
For `CCn1nc(C)c(CNC(=O)C2CCC(=O)N(Cc3cccc(F)c3)C2)c1C` (stereo not given) the value was “inactive”; for `N#C/C(=C(/O)Cc1cccc2ccccc12)c1nc2ccccc2s1`, “inactive”; for `O=C(NC1C2CC3CC(C2)CC1C3)c1ccc(N2CCNCC2)c([N+](=O)[O-])c1` (stereo not given), “inactive”.
Under `Cc1cccn2c(=O)c3cc(C(=O)NCC4CCCO4)c(=N)n(Cc4ccc(F)cc4)c3nc12` (stereo not given) stands 9.28 µM (active); under `COc1ccc(-c2[nH]ncc2CN(C)Cc2c(C)n[nH]c2C)c(OC)c1`, “inactive”.
Under `CS(=O)(=O)N1CCN(C(=O)CSc2ccccc2)CC1` stands “inactive”.
For `CCCc1cc(=O)oc2c(C)c(OCC(=O)Nc3ccccn3)ccc12`, the Potency entry was “inactive”.
Under `CCOc1ccc(CNC(=O)CCC(=O)N2CCSc3ccccc32)cc1` stands “inactive”; under `CN(C)S(=O)(=O)c1cccc(C(=O)OCC(=O)N2CCCC2=O)c1`, “inactive”.
Under `CSc1nc2ccccc2c(=O)n1Cc1ccc(F)cc1` stands “inactive”; under `c1ccc2c(CSCc3nc4ccccc4[nH]3)cccc2c1`, “inactive”; under `COc1ccccc1-c1n[nH]c2c1[C@H](C)CC[C@H]2C(C)C`, “inactive”.
For `COc1ccc(C(=O)Nc2ccc(S(=O)(=O)NC(C)C)cc2)cc1` the value was “inactive”; for `Cc1ccnc(N2C(=O)c3ccc([N+](=O)[O-])cc3C2=O)c1`, “inactive”.
On to `COc1ccccc1C(=O)NCCC(=O)NC1=NCCS1`, for which the Potency entry was “inactive”.
Regarding `COc1cc(OC)cc(C(=O)NNC(=O)CCOc2ccccc2OC)c1`, the Potency result was “inactive”.
Under `O=C1C=C(c2cccc(Br)c2)C[C@@H](c2ccc(F)cc2)C1` stands 2.94 µM (active).
Under `Cc1cc(C(=O)N2CCN(c3ccccn3)CC2)c(C)o1` stands “inactive”; under `O=C(NCCc1ccc(F)cc1)c1ccc2nccnc2c1`, “inactive”.
Under `O=C(NC(=S)N1CCCCC1c1cccnc1)c1ccccc1` (stereo not given) stands “inactive”.
In the case of `CCOC(=O)C1CCN(C(=O)COc2cccc3ccccc23)CC1`, the Potency result is “inactive”.
Under `C/C(=N\NC(=O)C1(C)CC1(Br)Br)c1ccc(C)cc1C` (stereo not given) stands “inactive”; under `CCCC[C@@H]1CN=C(N)N1CCc1cc(C(F)(F)F)cc(C(F)(F)F)c1`, 5.22 µM (active); under `Cc1cc(C)n2nc(C(=O)OC(C)C(=O)c3cc(C)c(C)cc3C)nc2n1` (stereo not given), “inactive”.
Under `Cc1ccc(C(=O)CNc2ccc(F)cc2)cc1` stands “inactive”; under `CN1c2ccc(C=O)c3c(C=O)ccc(c23)N(C)C1(C)C`, 11.7 µM (active).
Under `CC1CCN(S(=O)(=O)c2ccc3c(ccn3CC(=O)O)c2)CC1` stands “inactive”; under `COc1ccccc1NC(=O)CSc1nnc(C)n1CC1CCCO1` (stereo not given), “inactive”.
Turning to `CNC(=O)C1CC(=O)N(c2ccc(OCC(=O)Nc3ccccc3C)cc2)C1` (stereo not given), the Potency entry is “inactive”.
Under `Cc1cccn2c(=O)c(/C=C(\C#N)S(=O)(=O)c3ccc(Cl)cc3)c(N3CCC(C(N)=O)CC3)nc12` stands “inactive”; under `NC(=O)C1CC(=O)N(c2ccc(OCC(=O)NCc3ccccc3)cc2)C1` (stereo not given), “inactive”.
Consider `CCOC(=O)C1=C(O)/C(=C/c2cc(C)n(-c3ccccc3)c2C)N=C1C`, for which the Potency is 0.0657 µM (active).
Under `COc1cccc(CSc2nc3nc(C)cc(C)n3n2)c1` stands “inactive”.
As to `COc1ccc(C(=O)C2CCCN(C(=O)c3cc(C)on3)C2)cc1F` (stereo not given), the Potency entry is “inactive”.
For `C[C@@H](NC(=O)c1nc[nH]c1C(=O)N1CCN(C(=O)OC(C)(C)C)CC1)c1ccccc1` the value was “inactive”; for `Cc1cc(C)cc(NC(=S)NC2CC3CCCC(C2)N3Cc2cccs2)c1` (stereo not given), 9.28 µM (active).
As to `CSCCC(NC(=O)COc1ccccc1)C(=O)OCCOc1ccc(F)cc1` (stereo not given), the Potency entry is “inactive”.
Consider `Cc1ccc(N(C(=O)c2snc(C(N)=O)c2N)C(C(=O)NCC2CCCO2)c2c[nH]c3ccccc23)cc1` (stereo not given), for which the Potency is 7.38 µM (active).
Take `CC(=O)Oc1ccccc1C1=NN(C(C)=O)C(c2ccccc2)C1` (stereo not given): the Potency entry is “inactive”.
On to `O=C(Nc1ccc(Sc2ccc(Br)cc2)cc1)c1ccco1`, for which the Potency was 2.33 µM (active).
Under `CC(=O)N1CCN(C(=O)C2(NC(=O)Nc3ccc(C)cc3)CCCCC2)CC1` stands “inactive”; under `O=C(CN1CCN(c2cccc(Cl)c2)CC1)Nc1ccc(S(=O)(=O)N2CCOCC2)cc1`, 10.4 µM (active); under `Cc1nnc(SCC(=O)N2CCc3ccccc3C2)s1`, “inactive”.
For `COc1ccc2oc(=N)c(C(=O)Nc3ccc(Br)cc3)cc2c1` the value was “inactive”.
